HCV inh = blocks hepatitis C virus; Huh7.5.1 HCVcc-Cre infection, luciferase reporter, 44 h; Potency, µM (doses to about 41.8 µM), inactives show top-dose activity change, negative = inhibition, actives largely listed as inhibitors; 340,000 compounds, 3.4% hits; active = well fitted inhibition curve with a large enough effect; inconclusive = small, poorly fitted or top-dose-only effect, or another doubt; inactive = no such curve, though single readings can be large or run the other way; also: potency is read from the fitted curve at half-maximal effect
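Antiviral activity was scored by luciferase reporter output from cells infected with HCVcc-Cre (~0.5 moi) in presence of compound, 44 h infection period, cells seeded 1,000/well 4 h prior.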
FMDV inh = foot and mouth disease virus antiviral activity. FMDV antiviral cell-based qHTS. Potency, µM (highest dose often 57.9 µM), for the others: top-dose activity change, negative = inhibition, hits mostly inhibitors. 410,000 compounds, 1.2% hits; calls by dose curve; tested in HEK293T cells; also: read-out not given here; potency is read from the fitted curve at half-maximal effect; nearly all actives have a fitted effect of over 45% in size
Vaccinia mCherry = inhibitors of vaccinia virus infection (mCherry reporter signal); Vaccinia virus mCherry reporter infection, fluorescence; Potency, µM (top dose mostly 36.5 µM), for the others: at the highest dose activity change, negative = inhibition, most hits filed as inhibitors; 310,000 compounds, 0.63% hits; calls by dose curve; tested in A549 cells; also: potency is read from the fitted curve at half-maximal effect; nearly all actives have a fitted effect of over 35% in size
HCMV antiviral = human cytomegalovirus inhibition; AID 1259415; activity change, negative = inhibition, % at 57.5 µM; HFF cells, HCMV-luciferase reporter, 72 h; active compounds read low; 410,000 compounds, 4.5% hits; in the data active = activity change below about -60%; inconclusive = no clear call, values can overlap the other calls; inactive = above about -39%
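Two compound doses tested in HFFs infected with HCMV-luciferase, MOI 1 PFU/cell, 72 h at 37C. Lysate luminescence read with OneGlo; data normalized against buffer-only and 10uM Salinomycin inhibitor controls.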
Vaccinia Venus = vaccinia inhibition (Venus reporter) | Vaccinia virus Venus reporter expression, fluorescence | Potency, µM (highest dose often 36.5 µM), for inactives: top-dose activity change, negative = inhibition, hits mostly inhibitors | 330,000 compounds, 0.46% hits | AID 720580; calls by dose curve; tested in A549 cells; also: potency is read from the fitted curve at half-maximal effect; nearly all actives have a fitted effect of over 30% in size
The depositor's hits bear a star; i = inactive; u = inconclusive; x = not tested or not shown. Hits are enriched below; roughly 7.3% of the tested compounds scored in any of these assays. % is scaled to controls: 0 for no effect and ±100 for the full control effect.

SMILES	HCV inh	FMDV inh	Vaccinia mCherry	HCMV antiviral	Vaccinia Venus
COc1cccc(/C=N/n2c(N)c(S(=O)(=O)c3cccs3)c3nc4ccccc4nc32)c1OC	u	17%	x	-81*	x
COc1cc(/C=C(\C#N)C(=O)Nc2ccc(C)cc2)ccc1OCc1cc(=O)n2nc(C)sc2n1	x	-6%	-9%	7	-6%
C[C@@H]1C[C@H](Nc2ccccc2)c2ccccc2N1C(=O)c1cccnc1	u	u	x	-20	u
CCOc1ccc(CCN2C(=O)C(=O)N([C@@H](CC(C)C)CN3CCC[C@H]3CN3C(=O)C(=O)NC[C@@H]3Cc3ccccc3)C[C@@H]2Cc2ccccc2)cc1	x	u	u	-29	-29%
CCc1nn(CC(=O)NCc2ccc(OC)cc2OC)c(=O)c2cc3c(OC)cccc3n12	x	-3%	1%	-2	-3%
Cc1cc2cc(NC(=O)c3ccco3)ccc2[nH]1	-20%	32%	x	50	-17%
FC(F)Sc1ccc(NC(=S)NCc2ccccc2)cc1	u	50%	-1%	-88*	u
Cn1c(SCCOc2ccccc2F)nc2ccccc2c1=O	15%	40µM*	-12%	u	-16%
CC(=O)c1cccc(NC(=O)COc2ccccc2)c1	3%	43%	x	14	x
CCOC(=O)C1(c2ccccc2)CCN(CCC(=O)Nc2cccc(Br)c2)CC1	11µM*	-33%	u	u	u
Cc1ccc(O)c(C(=O)CC(=O)c2ccc(Cl)cc2)c1	22µM*	18%	x	u	x
CCCC(=O)N1CCN(c2ccc(NC(=S)NC(=O)c3cccc(C)c3)cc2)CC1	7.1µM*	16µM*	-7%	u	4%
Cn1c(-c2ccccc2)cc2ccccc21	18%	35%	-8%	16	5%
COc1ccccc1C1=Nn2c(nnc2C2CCCCC2)SC1	-14%	-19%	-27%	u	-19%
CCOC(=O)c1c(C)oc2c1cc(O)c1ccccc12	32µM*	43%	-10%	179	-1%
COc1cc(S(=O)(=O)Nc2ccc(C)cc2)ccc1NC(=O)c1ccncc1	-1%	35%	-8%	-19	-22%
O=C(c1cccc(S(=O)(=O)N2CCc3ccccc3C2)c1)N1CCN(c2ccccc2)CC1	u	u	-9%	2	-28%
CCCOc1ccccc1C(=O)N(Cc1cccs1)C1CCS(=O)(=O)C1 (configuration not stated)	1%	0%	x	35	-21%
CC[C@]12c3[nH]c4ccccc4c3CCN1C(=O)C(CC(=O)NCc1cccc(C(F)(F)F)c1)C[C@@H]2C(=O)N1CCN(C(=O)C2CC2)CC1 (some centres not stated)	u	9%	-9%	-2	-25%
COc1ccccc1C(=O)N[C@@H]1c2ccccc2C2(CCN(Cc3nccs3)CC2)[C@H]1OC	x	-14%	-21%	x	-6%
c1ccc2nc(N3CCCC3)c(N3CCCCC3)nc2c1	-3%	-23%	i	-13	-11%
c1csc(CNc2ccc3c(c2)OCCO3)c1	u	u	-23%	-86*	-15%
Cc1ccc(C(=O)O/N=C(\N)c2ccccn2)cc1	13%	3.2µM*	-1%	-69*	7%
O=C(C(Cl)Cl)N1CCN(Cc2ccc3c(c2)OCO3)CC1	u	-7%	x	-74*	x
O=C(NCc1cccc(F)c1)[C@@H]1[C@@H](CO)[C@@H]2Cn3c(cccc3=O)[C@H]1N2C(=O)c1cnccn1	x	x	x	-9	x
SMILES	HCV inh	FMDV inh	Vaccinia mCherry	HCMV antiviral	Vaccinia Venus
C#CCNC(=O)C1CCN(c2cc(C)nc(-c3ccccc3)n2)CC1	-29%	10%	-7%	-95*	-6%
CC(C)c1ccc(S(=O)(=O)NCc2nc3cccnc3n2Cc2ccc(F)cc2)cc1	x	27%	-9%	28	-10%
CCOC(=O)c1c(C)[nH]c(/C(C)=N/O)c1C	-23%	10%	u	-38	-14%
FC(F)(F)c1cc(-c2ccccc2)nc(NCC2CCCO2)n1 (configuration not stated)	u	0%	x	30	x
Cn1nccc1C(=O)Nc1ccc(Cl)cc1	15%	x	0%	17	-8%
O=C(CSc1ccc(S(=O)(=O)N2CCCC2)cn1)Nc1ccc([N+](=O)[O-])cc1C(F)(F)F	13µM*	u	-6%	-12	-17%
CCOC(=O)c1c(C)[nH]c(C(=O)OCc2ccc(C)cc2)c1C	u	67%	x	-2	x
Cc1n[nH]c(=O)c2c(NC(=O)CSc3nnnn3-c3ccc(O)cc3)oc(C)c12	7%	-7%	i	-67*	-6%

High-throughput results from PubChem BioAssay.
